About 83,000 compounds went through this panel and 20% of them were active in at least one assay; those are over-represented in the sample as a whole.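 Values shown are percent growth following 48 h exposure of cells in 96-well plates to a single concentration of compound; below 10 was considered active.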 Unmarked numbers belong to inactive results. The source made the active and inactive calls.

The text below walks through data of PubChem BioAssay (NCI).

The experiment concerns UACC-62 melanoma. Nature of the experiment: NCI-60 one-dose screen, 48 h (100 = growth as untreated, 0 = no growth, -100 = all killed). The note with it: 10 µM unless noted.
For `CCN(CC)CC#CCOC(=O)[C@]1(C)CCC[C@]2(C)[C@H]3C[C@H]4C(C(C)C)=C[C@]3(CC[C@H]21)[C@@H]1C(=O)CCC(=O)[C@@H]14`, the growth is 70.5%.
For `CN1CCN(CC#CCOC(=O)CNC(=O)[C@]23CCC(C)(C)C[C@H]2C2=CC[C@@H]4[C@@]5(C)CC[C@H](O)C(C)(C)[C@@H]5CC[C@@]4(C)[C@]2(C)CC3)CC1` the value was 90.3%; for `Nc1cc(N)c(S(=O)(=O)O)cc1N=Nc1cc([N+](=O)[O-])ccc1O`, 92.1%.
For `COc1ccc2c(c1)Oc1nc(N)c(C#N)c(N)c1C2Sc1ccc(SC)cc1` (stereo not drawn) the value was 50.7%.
For `CO[C@@]12C=C[C@@]34CCC(=O)N3c3ccccc3[C@@H](O1)C4C2` the value was 94.5%; for `COc1cc(NC(=O)Nc2cnc(Nc3ccc(N4CCOCC4)cc3)nc2Oc2ccc(F)cc2)cc(OC)c1`, 106%.
In the case of `C/C(=N/Nc1nc2ccccc2n1C)c1ccccn1`, the growth was -26.5% (active).
For the molecule `Cc1cccc(C)c1NC(=O)CN(CC(C)C)CC(O)COc1ccccc1` (stereo not drawn), the growth is 83.9%.
For the molecule `COC(=O)c1ccc2c(c1)NC(=O)[C@@H]1CCCN21`, the growth was 94.6%.
The value for `O=C1c2ccccc2C(=O)c2c1oc1c2c(=O)[nH]c2ccc(Cl)cc21` was 75.1%; that for `COc1cc(NC(=O)Nc2cnc(Nc3ccc(N4CCOCC4)cc3)nc2Oc2ccc(C(F)(F)F)cc2)cc(OC)c1` was 105%.
For `COc1ccc(C(=O)c2cc(F)c(F)c(OC)c2F)cc1OC(=O)CCl` the value was 31.7%.
For `Nc1c(C(=O)Nc2cccc3ccccc23)sc2nc3c(cc12)CCCCC3` the value was 38%; for `O=c1[nH]c2ccccc2cc1-c1nc2ccncc2[nH]1`, 80.3%.
On to `C=C1C(=O)O[C@H]2[C@H]1CC/C(COC(=O)NCc1nc3ccccc3[nH]1)=C\CC[C@@]1(C)O[C@@H]21`, for which the growth is 80%.
For `Cc1cccc(C)c1NCc1nnc(-c2ccco2)o1` the value was 90.1%; for `Nc1c(C(=O)Nc2ccccn2)sc2nc3c(cc12)CCCC3`, 41.2%.
For `Cc1c(Cl)cccc1NC(=O)c1sc2nc3c(cc2c1N)CCCCC3` the value was 39.6%; for `CCSc1nc(Cl)c(C#N)c(-c2ccc(F)cc2)n1`, 93.4%.
For `CCc1n(Cc2ccc3ccccc3c2)c2ccccc2[n+]1Cc1ccc2ccccc2c1` the value was 50.6%; for `NC(=O)CN1C(=O)c2ccccc2C1=O`, 95.7%.
For `O=C1C(=O)c2c(nc3ccc(C(F)(F)F)cn23)-c2ccccc21`, the growth is -82.4% (active).
For `COc1cccc(NC(=O)Nc2ccc(Nc3ncnc4[nH]c(C)c(C)c34)cc2)c1` the value was 96.6%; for `NC(=O)c1ccc2nc3c(n2c1)C(=O)C(=O)c1ccccc1-3`, -94.1% (active); for `O=C(O)c1cc(N=Nc2ccc(-c3ccc(N=Nc4c(S(=O)(=O)O)cc5ccc(Nc6ccccc6)cc5c4O)cc3)cc2)ccc1O`, 93.7%.
For `C=C1C(=O)O[C@H]2[C@H]1CCC(/C=N/c1ncc(Br)cc1N)=C\CC[C@@]1(C)O[C@@H]21` the value was 22.5%; for `Cc1nc2sc(C(=O)Nc3ccccc3Cl)c(N)c2cc1C(C)O` (stereo not drawn), 68.2%; for `COc1ccc(/C=C/C(=O)c2ccc(NC(=O)CSc3nnc(-c4ccc(OC)c(OC)c4)n3-c3ccccc3)cc2)cc1`, 68.4%.
As for `O=c1c2ccccc2n(CC(O)CN2CCCC2)c2c(Br)cccc12` (stereo not drawn), the growth is 119%.
`O=C(CCCCCCCCC(=O)Nc1cccc(C2=NCCN2)c1)Nc1cccc(C2=NCCN2)c1`: the growth was 105%.
For `Cc1ccc(C(=O)/C(=C/c2ccc([N+](=O)[O-])cc2)S(=O)Cc2ccccc2)cc1` (stereo not drawn) the value was -54.9% (active); for `COc1ccc(-c2nc(C#N)c(NCC(c3ccc(Cl)cc3)N3CCCCC3)o2)cc1` (stereo not drawn), 90.4%; for `O=C1CC(c2ccc(O)c(O)c2)Oc2cc(O)c([C@@H]3O[C@H](CO)[C@@H](O)[C@H](O)[C@H]3O)c(O)c21` (stereo partly drawn), 105%.
The value for `CCCn1c2cc(OCc3cn(-c4ccc(Cl)cc4)nn3)ccc2c2ccnc(C)c21` was 74.9%; that for `COc1ccccc1C(=O)/C=C/c1cc2cccc(OC)c2[nH]c1=O` was -29.1% (active); that for `O=[N+]([O-])c1ccc(N=Nc2c(O)c(N=Nc3cc([N+](=O)[O-])cc([N+](=O)[O-])c3O)cc(N=Nc3cc(S(=O)(=O)O)cc4cc(S(=O)(=O)O)cc(O)c34)c2O)cc1` was 95.5%.
For `COc1cc(N=Nc2cc(S(=O)(=O)O)cc3cc(S(=O)(=O)O)cc(O)c23)c(C)cc1N=Nc1c(S(=O)(=O)O)cc2cc(Nc3ccccc3)ccc2c1O` the value was 98.5%.
Turning to `C=C1C(=O)O[C@H]2[C@H]1CC/C(COC(=O)/C=C/c1cccnc1)=C\CC[C@@]1(C)O[C@@H]21`, the growth is 41.1%.
